Experimental data reported in PubChem BioAssay (NCI).
About 79,000 compounds went through this panel and 15% of them were active in at least one assay; those are over-represented in the sample as a whole. Values without a mark were called inactive. Calls of active or inactive are those of the source. Rule as the data show it: active = growth inhibition above about 70%; inactive = the rest.

How the values were obtained:
[1] = NCI Yeast Anticancer Drug Screen. Data for the rad50EPP+ strain (AID 151);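 also: 0% = growth of vehicle-treated control cultures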; conditions: S. cerevisiae rad50 mutant strain, active compounds read high
How it was run: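 Genetically defined yeast (rad50EPP+, DNA damage repair alteration) is grown with compound, and inhibition of growth is expressed relative to vehicle-treated controls.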

[2] = NCI Yeast Anticancer Drug Screen. Data for the mgt1 strain (AID 153); conditions: S. cerevisiae mgt1 mutant growth inhibition, active compounds read high
How it was run: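 In the mgt1 strain, test compounds were added and growth inhibition was determined relative to vehicle-treated controls.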

[3] = NCI Yeast Anticancer Drug Screen. Data for the rad50 strain (AID 155);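 also: 0% = growth of vehicle-only cultures of the same strain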; conditions: S. cerevisiae rad50 strain growth inhibition, active compounds read high
How it was run: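 Genetically altered yeast (DNA repair pathway); compound treatment; growth inhibition vs vehicle ctrl.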

[4] = NCI Yeast Anticancer Drug Screen. Data for the mec2-1 strain (AID 157); conditions: S. cerevisiae mec2-1 strain, active compounds read high
How it was run: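 Each compound was tested on mec2-1 yeast, a strain altered in DNA damage repair or cell cycle control. Growth inhibition is reported relative to vehicle.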

[5] = NCI Yeast Anticancer Drug Screen. Data for the rad14 strain (AID 159);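 also: 0% = growth of vehicle-treated control cultures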; conditions: S. cerevisiae rad14 strain growth inhibition, active compounds read high
How it was run: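 Test compounds were applied to a repair-deficient yeast strain. Its growth was then compared with that of cultures given vehicle alone, and inhibition was expressed relative to those controls.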

[6] = NCI Yeast Anticancer Drug Screen. Data for the sgs1 mgt1 strain (AID 161);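 also: 0% = growth of cultures given vehicle only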; conditions: S. cerevisiae sgs1 mgt1 strain, active compounds read high
How it was run: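 Read-out: growth inhibition vs vehicle controls. Cells: mutant yeast strain deficient in DNA damage repair.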

[7] = NCI Yeast Anticancer Drug Screen. Data for the CLN2oe strain (AID 163);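 also: 0% = growth of vehicle-only control cultures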; conditions: S. cerevisiae CLN2oe strain, active compounds read high
How it was run: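 First, the altered yeast strain was treated with each compound; second, its growth was measured; finally, inhibition was derived by comparison with vehicle controls.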

[8] = NCI Yeast Anticancer Drug Screen. Data for the cln2 rad14 strain (AID 165);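 also: 0% = growth equal to vehicle treated cultures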; conditions: S. cerevisiae cln2 rad14 strain, active compounds read high
How it was run: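 Test compounds were added to cln2 rad14 yeast cultures; inhibition of growth was then determined by comparison with vehicle treatment.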

[9] = NCI Yeast Anticancer Drug Screen. Data for the bub3 strain (AID 167); conditions: S. cerevisiae bub3 mutant strain, active compounds read high
How it was run: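 Yeast carrying a defined mutation is treated with each compound, and growth is compared with that of vehicle-exposed cells to give inhibition.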

[10] = NCI Yeast Anticancer Drug Screen. Data for the wt2 strain (AID 169);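 also: 0% = growth of vehicle-treated yeast cultures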; conditions: S. cerevisiae wt2 strain growth inhibition, active compounds read high
How it was run: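 The panel's yeast strains carry defined changes in DNA repair or cell cycle genes. Each strain is grown with compound, and growth loss is scored relative to vehicle.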

[11] = NCI Yeast Anticancer Drug Screen. Data for the sgs1 strain (AID 173);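 also: 0% = growth of vehicle-only control cultures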; conditions: S. cerevisiae sgs1 mutant, active compounds read high
How it was run: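 Vehicle-treated cultures served as reference for growth inhibition of a yeast strain altered in DNA damage repair or cell cycle control after compound exposure.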

[12] = NCI Yeast Anticancer Drug Screen. Data for the mlh1 rad18 strain (AID 175); conditions: S. cerevisiae mlh1 rad18 strain growth inhibition, active compounds read high
How it was run: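 Inhibition values reflect reduced growth of mutant yeast versus vehicle-treated controls following compound exposure; the mutations affect DNA damage repair.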

[13] = NCI Yeast Anticancer Drug Screen. Data for the rad18 strain (AID 177); conditions: S. cerevisiae rad18 mutant growth inhibition, active compounds read high
How it was run: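 Steps: expose repair-mutant yeast to compound; measure growth; express as inhibition relative to vehicle control.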

[14] = at 5.0 µM (retest, dose inferred, filed as 0.5)
[15] = at 50.0 µM (retest, dose inferred, filed as 5.0)

Work on `C[n+]1c(-c2ccc(NC(=O)c3ccc(C(=O)Nc4ccc(-c5cn6ccccc6[n+]5C)cc4)cc3)cc2)cn2ccccc21` yielded a growth inhibition ([1]; at 1.2 µM) of -23%, a growth inhibition ([1]; at 3.7 µM) of -6% and a growth inhibition ([1]; at 11.0 µM) of 36%. The growth inhibition ([1]; at 33.0 µM) was 77% (active), the growth inhibition ([1]; at 100.0 µM) was 88% (active) and the growth inhibition ([2]; at 1.2 µM) was 3%. The growth inhibition ([2]; at 3.7 µM) was 2%, the growth inhibition ([2]; at 11.0 µM) was 20% and the growth inhibition ([2]; at 33.0 µM) was 85% (active). The growth inhibition ([2]; at 100.0 µM) was 92% (active), the growth inhibition ([3]; at 1.2 µM) was 3% and the growth inhibition ([3]; at 3.7 µM) was 4%. The growth inhibition [3, 14] was 16%, the growth inhibition ([3]; at 11.0 µM) was 17% and the growth inhibition ([3]; at 33.0 µM) was 76% (active). The growth inhibition [3, 15] was 98% (active), the growth inhibition ([3]; at 50.0 µM) was 74.8% (active) and the growth inhibition ([3]; at 100.0 µM) was 91% (active). It also gave a growth inhibition ([4]; at 1.2 µM) of 4%, a growth inhibition ([4]; at 3.7 µM) of 9% and a growth inhibition [4, 14] of 5%. The growth inhibition ([4]; at 11.0 µM) was 30%, the growth inhibition ([4]; at 33.0 µM) was 82% (active) and the growth inhibition [4, 15] was 98% (active). The growth inhibition ([4]; at 50.0 µM) was 56.5%, the growth inhibition ([4]; at 100.0 µM) was 96% (active) and the growth inhibition ([5]; at 1.2 µM) was -2%. The growth inhibition ([5]; at 3.7 µM) was -2%, the growth inhibition ([5]; at 11.0 µM) was 13% and the growth inhibition ([5]; at 33.0 µM) was 84% (active). The growth inhibition ([5]; at 100.0 µM) was 96% (active), the growth inhibition [6, 14] was 15% and the growth inhibition [6, 15] was 97% (active). It also gave a growth inhibition ([6]; at 50.0 µM) of 64.5%, a growth inhibition ([7]; at 1.2 µM) of -1% and a growth inhibition ([7]; at 3.7 µM) of -4%. For the same compound, the growth inhibition ([7]; at 11.0 µM) was 18%, the growth inhibition ([7]; at 33.0 µM) was 66% and the growth inhibition ([7]; at 100.0 µM) was 89% (active). For the same compound, the growth inhibition [8, 14] was 32%, the growth inhibition [8, 15] was 96% (active) and the growth inhibition ([8]; at 50.0 µM) was 51.5%. It also gave a growth inhibition ([9]; at 1.2 µM) of -3%, a growth inhibition ([9]; at 3.7 µM) of 9% and a growth inhibition [9, 14] of 37%. The growth inhibition ([9]; at 11.0 µM) was 30%, the growth inhibition ([9]; at 33.0 µM) was 83% (active) and the growth inhibition [9, 15] was 97% (active). For the same compound, the growth inhibition ([9]; at 50.0 µM) was 57.6%, the growth inhibition ([9]; at 100.0 µM) was 93% (active) and the growth inhibition ([10]; at 1.2 µM) was 4%. The growth inhibition ([10]; at 3.7 µM) was 2%, the growth inhibition ([10]; at 11.0 µM) was 18% and the growth inhibition ([10]; at 33.0 µM) was 84% (active). The growth inhibition ([10]; at 100.0 µM) was 94% (active), the growth inhibition ([11]; at 1.2 µM) was -2% and the growth inhibition ([11]; at 3.7 µM) was 1%. For the same compound, the growth inhibition ([11]; at 11.0 µM) was 29%, the growth inhibition ([11]; at 33.0 µM) was 83% (active) and the growth inhibition ([11]; at 100.0 µM) was 93% (active). For the same compound, the growth inhibition [12, 14] was 52%, the growth inhibition [12, 15] was 98% (active) and the growth inhibition ([12]; at 50.0 µM) was 75.5% (active). It also gave a growth inhibition ([13]; at 1.2 µM) of 4%, a growth inhibition ([13]; at 3.7 µM) of 2% and a growth inhibition ([13]; at 11.0 µM) of 24%. For the same compound, the growth inhibition ([13]; at 33.0 µM) was 81% (active) and the growth inhibition ([13]; at 100.0 µM) was 92% (active).
